# The supplement of paper PMC13380429
# Where a name gives a salt, the structure may show the parent alone. A number with no mark means an inactive call.
# Test system: Vero E6 infected with SARS-CoV-2
# Experiment: inhibition of SARS-CoV-2 cytopathic effect; higher = more antiviral protection, active = above 15
# Conditions: 10000 nM; 48 h
row,SMILES,inhibition of SARS-CoV-2 cytopathic effect
1,N[C@@H]1CCN(c2cccnc2)C1,3.85%
2,O=C1c2ccccc2-c2n[nH]c3cccc1c23 [pyrazolanthrone],-5.91%
3,CCC(=O)O[C@H]1CC[C@H]2[C@@H]3CCC4=CC(=O)CC[C@]4(C)[C@H]3CC[C@]12C,-14%
4,N[C@@H](CSCCCO)C(=O)O [fudosteine],-1.74%
5,CC(C)(Cc1c[nH]c2ccc(Cl)cc12)NCCOc1ccccc1OCC1CC1,-19.4%
6,Cc1cccc(C)c1NC(=O)c1ccccc1C(=O)O [ftaxilide],1.39%
7,CO[C@H]1/C=C/O[C@@]2(C)Oc3c(C)c(O)c4c(O)c(c(/C=N/N5CCN(C)CC5)c(O)c4c3C2=O)NC(=O)/C(C)=C\C=C\[C@H](C)[C@H](O)[C@@H](C)[C@@H](O)[C@@H](C)[C@H](OC(C)=O)[C@@H]1C [rifampin],-1.54%
8,CCN(CC)Cc1ccc(C(=O)N(CCc2ccccc2OC)[C@@H]2CCNC2)cc1,-1.55%
9,CCc1cc(Cl)c(OC)c(C(=O)NC[C@@H]2CCCN2CC)c1O [eticlopride],3.78%
10,C=C(C)[C@@H]1CC[C@]2(C(=O)O)CC[C@]3(C)[C@H](CC[C@@H]4[C@@]5(C)CC[C@H](O)C(C)(C)[C@@H]5CC[C@]43C)[C@@H]12 [betulinic-acid],0.04%
11,CC/C(=C(\c1ccc(O)cc1)c1ccc(OCCNC)cc1)c1ccccc1 [Endoxifen HCl],57% (active)
12,O=P1(N(CCCl)CCCl)NCCCO1 (stereo not given) [cyclophosphamide],0.46%
13,NCCc1c[nH]c2ccc(O)cc12 [serotonin],0.37%
14,C[C@H]1c2cccc(O)c2C(=O)C2=C(O)[C@]3(O)C(=O)C(C(N)=O)=C(O)[C@@H](N(C)C)[C@@H]3[C@@H](O)[C@@H]21 [doxycycline],-0.76%
15,N=C(NCc1ccc(Cl)cc1)SCCCc1c[nH]cn1 [clobenpropit],0.31%
16,CCn1nc(C)c2c1C(c1ccccc1)=NCC(=O)N2 [ripazepam],-3.15%
17,COc1cc(CCc2cc(NC(=O)c3ccc(N4CC(C)NC(C)C4)cc3)n[nH]2)cc(OC)c1 (stereo not given),-1.21%
18,CCOC(=O)CCC(=O)O[C@H]1[C@H](O[C@@H]2[C@@H](C)[C@H](O[C@H]3C[C@@](C)(OC)[C@@H](O)[C@H](C)O3)[C@@H](C)C(=O)O[C@H](CC)[C@@](C)(O)[C@H](O)[C@@H](C)C(=O)[C@H](C)C[C@@]2(C)O)O[C@H](C)C[C@@H]1N(C)C [erythromycin-ethylsuccinate],-0.24%
19,COc1ccc(-c2ccc3cc(C(=O)O)ccc3c2)cc1C12CC3CC(CC(C3)C1)C2 [adapalene],3.12%
20,C=C1C[C@@]2(O)O[C@@]3(C[C@H]2C(C)C)[C@@H](C)CC[C@@H]13 [curcumol],-2.49%

row,SMILES,inhibition of SARS-CoV-2 cytopathic effect
1,O=C(O)CN1C(=O)c2cccc3cccc(c23)C1=O [alrestatin],1.83%
2,CCCCOc1ccc(-c2cncc(C(=O)NCc3cccnc3N3CCOCC3)c2)cc1Cl,-3.95%
3,O=C(c1cccc(Br)c1)N1CCC(N2CCCC2)CC1,-0.32%
4,CC[C@H]1[C@@H](O)[C@@H]2[C@H](CC[C@]3(C)[C@@H]([C@H](C)CCC(=O)O)CC[C@@H]23)[C@@]2(C)CC[C@@H](O)C[C@@H]12 [obeticholic-acid],1.65%
5,CC(C)(C#N)c1ccc(N2C(=O)OCc3cnc4ccc(-c5cnc6ccccc6c5)cc4c32)cc1,4.4%
6,c1cc(-c2cnn3cc(-c4ccc(N5CCNCC5)cc4)cnc23)c2cccnc2c1,6.47%
7,c1ccc(N2CCN(CCCOc3ccc4c(c3)OCO4)CC2)cc1,-4.64%
8,CC(C)(C)NCC(O)c1cc(Br)no1 (stereo not given) [broxaterol],-2.74%
9,Nc1nc(=O)n([C@H]2C[C@H](O)[C@@H](CO)O2)cc1Cl [cytochlor],-1.33%
10,COc1cc(OC)c(C(=O)CCCN2CCCC2)c(OC)c1 [buflomedil],1.28%
11,CCCCCCCCC(=O)N[C@H](CN1CCCC1)[C@H](O)c1ccc2c(c1)OCCO2,9.9%
12,O=C(O)C(F)(F)C(F)(F)C(F)(F)C(F)(F)C(F)(F)C(F)(F)C(F)(F)F [ammonium-perfluorocaprylate],-2.3%
13,Fc1ccc2c(CCNCc3cccc(OCC(F)(F)C(F)F)c3)c[nH]c2c1 [idalopirdine],-3.37%
14,C=CC[C@]1(O)CC[C@H]2[C@@H]3CCC4=CCCC[C@@H]4[C@H]3CC[C@@]21C [allylestrenol],1.75%
15,CSc1ccc(OCc2ncc([N+](=O)[O-])n2C)cc1 [fexinidazole],-0.36%
16,c1cc(OCCN2CCCCC2)cc(-c2n[nH]c3ccc(-c4nnc[nH]4)cc23)c1,3.74%
17,CCCC(=O)C1(c2ccccc2)CCN(C(=O)[C@@H](Cc2ccc(OC)cc2)NC(=O)[C@@H](N)Cc2cncn2C)CC1,0.37%
18,COc1ccc2c(c1)c(CC(=O)N1CCOCC1)c(C)n2C(=O)c1ccc(Cl)cc1,-0.85%
19,N#CC(Cc1ccc(O)cc1)c1ccc(O)cc1 (stereo not given) [diarylpropionitrile],-1.54%
20,OC[C@H]1O[C@H](O[C@H]2O[C@H](CO)[C@@H](O)[C@H](O)[C@H]2O)[C@H](O)[C@@H](O)[C@@H]1O [cabaletta],0.76%
